Screens from PubChem.
Sampled rows, rich in hits. Any-hit rate of the full collection: about 22%.
Pf growth 48h: P. falciparum growth inhibition at 48 hours (one generation). P. falciparum luciferase growth in erythrocytes, 48 h. AID 504832. 310,000 compounds, 5.9% hits. Potency, µM (series often up to 28.7 µM), most hits filed as inhibitors
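A one-generation exposure of luciferase-tagged malaria parasites in RPMI 1640/Albumax erythrocyte culture, 37 C and 5% CO2. Inhibition is inferred from decreased luminescence after adding detection reagent.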
Pf growth 96h: P. falciparum growth inhibition at 96 hours | P. falciparum luciferase reporter growth, 96 h | AID 504834 | Potency, µM (top dose mostly 28.7 µM), actives largely listed as inhibitors | 320,000 compounds, 6.9% hits
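Two-generation exposure (96 h) targets delayed-death phenotype. Reporter parasites carrying integrated firefly luciferase, in red cells at 2% hematocrit and 0.05% parasitemia final, kept at 37 C, 5% CO2; luminescence loss indicates inhibition.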
Shiga inhibitor: inhibitors of Shiga toxin in Vero cells; AID 2315; 290,000 compounds, 9.2% hits; Vero cells, Shiga toxin protein synthesis inhibition reporter; inhibition, % at 38.7 µM; in the data active = inhibition mostly above about 28%, no sharp cut-off; inactive = mostly below about 43%
LmPK inh: inhibitors of Leishmania mexicana pyruvate kinase; purified LmPK, Kinase-Glo ATP luminescence, 1 h; AID 1721; Potency, µM (series often up to 57.5 µM), most hits filed as inhibitors; 290,000 compounds, 0.37% hits; Q27686
Target sequence (Q27686 whole entry, looked up): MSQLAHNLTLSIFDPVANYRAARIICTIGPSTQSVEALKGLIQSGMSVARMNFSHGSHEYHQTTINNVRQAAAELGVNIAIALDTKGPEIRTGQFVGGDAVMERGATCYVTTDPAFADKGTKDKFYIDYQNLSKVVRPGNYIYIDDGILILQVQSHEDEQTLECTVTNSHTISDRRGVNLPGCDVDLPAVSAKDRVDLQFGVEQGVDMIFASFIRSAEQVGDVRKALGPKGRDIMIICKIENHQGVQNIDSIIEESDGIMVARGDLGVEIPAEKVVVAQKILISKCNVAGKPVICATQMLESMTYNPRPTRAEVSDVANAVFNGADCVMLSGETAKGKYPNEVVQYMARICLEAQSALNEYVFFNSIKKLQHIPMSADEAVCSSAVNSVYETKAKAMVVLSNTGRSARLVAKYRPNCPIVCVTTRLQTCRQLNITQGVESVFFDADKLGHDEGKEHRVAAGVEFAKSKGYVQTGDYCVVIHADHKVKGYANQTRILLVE
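0.1 nM LmPK, 0.5 mM PEP, 0.1 mM ADP; 50 mM imidazole pH 7.2, 7 mM MgCl2, 50 mM KCl; 1 h RT. Kinase-Glo luminescence readout, normalized to no-enzyme (full inhibition) and uninhibited wells.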
CHX counter: counter-screen hit for Shiga toxin inhibitors, cycloheximide | 300,000 compounds, 12% hits | cell reporter, cycloheximide protein synthesis inhibition counterscreen | AID 2314 | max response, %; in the data active = max response mostly above about 13%, no sharp cut-off; inactive = mostly below about 14%; note: read at 38.3 µM for the half of the compounds with a filed dose
Of the large screens only hits and unclear results are named; the others gave an inactive call. Unless noted, calls come from the whole dose curve; as a rule, active = well fitted inhibition curve with a large enough effect; inconclusive = small, poorly fitted or top-dose-only effect, or another doubt; inactive = no such curve, though single readings can be large or run the other way.

COc1ccc(NS(=O)(=O)c2ccc3c(c2)CCN3C(=O)CCC(=O)O)cc1OC	Shiga inhibitor 64, CHX counter 33
COc1ccccc1NC(=O)N1c2ccc(F)cc2CCC1C (configuration not stated)	Pf growth 96h 4.7µM
CC(C)OC(=O)CC1C(=O)NCCN1C(=S)NC(=O)c1cccs1 (configuration not stated)	none
Cc1cccc(NC(=O)N2CCN(Cc3ccccc3)CC2)c1	Shiga inhibitor active, CHX counter 21
Cc1cc(C(=O)N/N=C2\CC(=O)CC(C)(C)C2)n[nH]1	none
COc1ccc(OC)c(NC(=O)CSc2ncnc3c2cnn3-c2ccccc2Cl)c1	Pf growth 48h 10µM
COCCNC(=S)N/N=C/c1ccccc1C(=O)O	none (no result: Pf growth 48h)
COc1ccc(C(=O)CSc2nccn2C)c(OC)c1	Shiga inhibitor 57, CHX counter 50
C/C(CC(=O)Nc1ccccn1)=N\NC(=O)c1ccncc1	Pf growth 48h inconclusive
O=C(COc1ccc(F)cc1Br)N1CCc2ccccc21	Shiga inhibitor 47, CHX counter 42
Cc1ccc(SCCC(=O)NCCSCc2ccco2)cc1	none
O=C1NCN(c2ccccc2)C12CCN(CC1COc3ccccc3O1)CC2 (configuration not stated)	Pf growth 48h inconclusive (no result: Shiga inhibitor, LmPK inh, CHX counter)
CCc1cccc2c(C(=O)CN3C(=O)NC(C)(c4cccc5ccccc45)C3=O)c[nH]c12 (configuration not stated)	Pf growth 48h inconclusive, Pf growth 96h 10µM
Cc1nn2cc(-c3ccc(N)cc3)nc2s1	Shiga inhibitor 69, CHX counter 35
CCOC(=O)C1CCN(C(=O)c2oc3ccc(S(=O)(=O)N4CC(C)CC(C)C4)cc3c2C)CC1 (configuration not stated)	Pf growth 48h 2.3µM
CCOC(=O)C(C)Sc1ncnc2nc[nH]c12 (configuration not stated)	Pf growth 96h inconclusive
Cc1ccc(NC(=O)N2CCCN(Cc3ccc(F)cc3)C2)cc1C	Pf growth 48h 13µM, Pf growth 96h inconclusive
Cn1cc([N+](=O)[O-])c(C(=O)Nc2ccc(C3CCCCC3)cc2)n1	Shiga inhibitor 86.0, CHX counter 46.2
Oc1ccc(Cl)c2cccnc12	Pf growth 48h 13.5µM, Pf growth 96h 12µM (no result: Shiga inhibitor, LmPK inh, CHX counter)
COc1ccccc1CNC(=O)C(CC(C)C)NC(=O)C1CCC(C)CC1 (configuration not stated)	Pf growth 96h 13µM (no result: Pf growth 48h)
Cc1ccc(-c2cnc(NC(=O)CCC(=O)N3CCCCC3)n2C)cc1	Pf growth 96h 12µM
O=C1C2=C(C(c3ccccc3)=NCCN2)C(c2cccc([N+](=O)[O-])c2)N1c1ccccc1 (configuration not stated)	Pf growth 48h inconclusive
Cc1nc(NCCC(C)C)c2nnn(Cc3ccccc3)c2n1	none
COc1cccc(CNC(=O)CCCc2nnc3n(C)c(=O)c4sccc4n23)c1	Pf growth 48h inconclusive
CC(C)CCSc1nc(N2CCOCC2)c2c(c1C#N)CC(C)(C)OC2	Pf growth 48h 9.3µM
CCCCN(CC)C(=O)c1oc2ccc(S(=O)(=O)N3CCCC3)cc2c1C	Pf growth 48h inconclusive, Pf growth 96h 13µM
COc1ccc(-[n+]2c(C)cc(/C=C3\Sc4ccccc4N3C)cc2C)cc1	Pf growth 48h 0.74µM, Pf growth 96h inconclusive, Shiga inhibitor 62
CCOC(=O)CCSc1nc(N2CCOCC2)c2c(c1C#N)CC(C)(C)OC2	Pf growth 48h 4.7µM
CCCC1=C([O-])C2N=CC=CC2=[N+](c2ccccn2)C1=O (configuration not stated)	none
Cc1cccc(N(C(=O)CCC(=O)Nc2cccnc2)C(C(=O)NC2CCCC2)c2ccncc2)c1 (configuration not stated)	Pf growth 48h inconclusive, Pf growth 96h 11.7µM
Cc1ccccc1NC(=S)NC(=O)C1CCCCC1	Pf growth 48h inconclusive, CHX counter 19
Cc1ccc2nc(N3CCN(C)CC3)[nH]c2c1	Pf growth 96h inconclusive, Shiga inhibitor 67, CHX counter 48
Cc1ccc2nc(N3CCN(C)CC3)c(C#N)cc2c1	CHX counter 33
COc1cc(CCC(=O)OCC(=O)Nc2ccc(C)cc2Cl)cc(OC)c1OC	none
COc1cccc(C(=O)CSc2nccn2C)c1	Pf growth 96h 12µM, Shiga inhibitor 97, CHX counter 31
CCCNC(=O)c1ccc2c(c1)nc(C)n2-c1cccc(Cl)c1	Pf growth 48h inconclusive
Cc1ccc(NC(=O)CSc2ncc3ccccn23)cc1C	Shiga inhibitor 130, CHX counter 39
Cc1ccc(C(=O)C(C)CN2CCCCC2)cc1 (configuration not stated)	Pf growth 48h 13µM, Pf growth 96h 13µM (no result: Shiga inhibitor, LmPK inh, CHX counter)
CCCc1nc2c(sc3nc4c(cc32)COC(C)(C)C4)c(=O)o1	Pf growth 48h inconclusive, Pf growth 96h inconclusive
CC1(C)CC(=O)C2=C(C1)OC(N)=C(C#N)C2c1cccc(OC(=O)c2ccco2)c1 (configuration not stated)	Pf growth 96h 2.9µM
COc1c2ccccc2c(OC)c2ccccc12	Pf growth 96h 14.7µM
CC(CN1CCOCC1)C(=O)c1ccccc1 (configuration not stated)	none (no result: Pf growth 48h)
O=C(c1ccccc1)C(CN1CCCC1)c1ccccc1 (configuration not stated)	Pf growth 48h inconclusive, Pf growth 96h 12µM
O=S(=O)(c1ccc(-c2csc(=Nc3ccccc3)n2CCCN2CCOCC2)cc1)N1CCOCC1	Pf growth 48h inconclusive
OCCC1CN(CCCn2cccn2)CCN1C1CCCCC1 (configuration not stated)	none
CCc1nnc(NC(=O)CCC(=O)NC2CCCCCCC2)s1	none
CCCNC(=O)N1CCC(n2nccc2NC(=O)CCOc2ccccc2)CC1	Pf growth 96h inconclusive
CCOc1ccc(NC(=O)c2ccccc2C(=O)c2ccccc2)cc1OCC	Pf growth 96h inconclusive
Cc1ccc(C(=O)Nc2cccc(C(=O)NCc3ccco3)c2)cc1	Shiga inhibitor 35, CHX counter 19
COCCNC(=O)C(c1ccc(Cl)cc1)N(C(=O)Cn1nnc2ccccc21)c1cccnc1 (configuration not stated)	none
CCOc1ccc(NS(=O)(=O)c2ccc3c(c2)CCN3C(=O)CCC(=O)O)cc1	Pf growth 96h inconclusive
Cn1ccnc1SCC(=O)c1ccc2ccccc2c1	Shiga inhibitor 88, CHX counter 39
C/C(CC(=O)Nc1cc(C)ccn1)=N\NC(=O)c1cccc(C)c1O	Pf growth 48h inconclusive, Shiga inhibitor 69.1, CHX counter 26.2
COC(=O)c1cc(Br)cn1S(=O)(=O)c1ccccc1	none (no result: Pf growth 48h)
CN(C)S(=O)(=O)c1cccc(NC(=O)c2ccccc2OCc2ccc(F)cc2)c1	Pf growth 48h 12µM, Pf growth 96h inconclusive
Cc1cccc(C)c1NC(=S)N1CCCN(Cc2ccc(F)cc2)C1	none
